Screening results: PubChem, National Center for Advancing Translational Sciences (NCATS)
This is a sample that favours compounds with a hit; in the whole collection about 19% have one here.
TDP1 block: inhibitors of human tyrosyl-DNA phosphodiesterase TDP1; AID 485290; recombinant TDP1, AlphaScreen DNA substrate cleavage; Potency, µM (top dose mostly 130 µM), without a hit: at the highest dose activity change, negative = inhibition, hits mostly inhibitors; Q9NUW8; 350,000 tested, 0.28% active; also: potency is read from the fitted curve at half-maximal effect; % is scaled to controls: 0 for no effect and ±100 for the full control effect; nearly all actives have a fitted effect of over 40% in size
Target sequence (Q9NUW8 whole entry, looked up): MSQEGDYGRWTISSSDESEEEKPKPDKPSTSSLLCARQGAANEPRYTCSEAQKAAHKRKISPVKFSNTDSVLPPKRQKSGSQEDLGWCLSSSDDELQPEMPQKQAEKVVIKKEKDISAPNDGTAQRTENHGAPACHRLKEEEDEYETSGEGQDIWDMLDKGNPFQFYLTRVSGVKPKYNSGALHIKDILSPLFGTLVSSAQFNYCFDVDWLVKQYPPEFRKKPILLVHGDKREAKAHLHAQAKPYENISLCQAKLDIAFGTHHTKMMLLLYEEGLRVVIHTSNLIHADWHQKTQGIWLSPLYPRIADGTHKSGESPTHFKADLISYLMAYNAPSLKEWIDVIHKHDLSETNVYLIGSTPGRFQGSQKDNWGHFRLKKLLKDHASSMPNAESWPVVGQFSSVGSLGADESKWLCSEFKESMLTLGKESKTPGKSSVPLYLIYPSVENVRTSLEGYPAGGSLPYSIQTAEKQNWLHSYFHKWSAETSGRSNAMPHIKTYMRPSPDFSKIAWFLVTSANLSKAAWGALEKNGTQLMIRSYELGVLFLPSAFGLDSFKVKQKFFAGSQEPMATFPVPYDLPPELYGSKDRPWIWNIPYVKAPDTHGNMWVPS
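Recombinant human Tdp1 (E. coli-expressed, 1 nM final) preincubated with compounds 15 min at room temperature, then 5'-biotin/3'-phosphotyrosine-FITC DNA substrate (15 nM final) added for 5 min. AlphaScreen beads (10 ug/ml final) added 10 min; cleavage lowers signal.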
HepG2 tox-1: HepG2 cytotoxicity, counter-screen for TGF-b inhibitors; HepG2 CAGA-GFP viability, ATP luminescence, 18 h; Potency, µM (doses to about 46.1 µM), for the others: at the top dose activity change, negative = cytotoxicity, actives largely listed as cytotoxic; 410,000 tested, 0.76% active; AID 588856; also: potency is read from the fitted curve at half-maximal effect
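HepG2 CAGA-GFP cells (1000/well, DMEM with 1% FBS) received compound, then TGF-beta at 500 pg/mL final, and were incubated 18 hours at 37 degrees C. Viability was read by CellTiter-Glo luminescence. Media-only wells were set as complete cell-killing and DMSO as no toxicity.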
TDP1 cell CPT: growth inhibition of DT40 Tdp1-/-;hTDP1 cells with camptothecin (screen for TDP1 inhibitors) | 420,000 tested, 12% active | chicken DT40 Tdp1-/-;hTDP1 cells + 20 nM CPT, ATP luminescence, 48 h | Potency, µM (titrated, usually from 46.2 µM), for the others: at the top dose activity change, negative = growth inhibition, usual class: inhibitors; also: potency is read from the fitted curve at half-maximal effect; % is scaled to controls: 0 for no effect and ±100 for the full control effect; nearly all actives have a fitted effect of over 55% in size
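Cell growth measured by CellTiter-Glo luminescence after a minimum 48 h, 37 C compound exposure with 20 nM CPT in Tdp1-knockout DT40 cells stably expressing hTDP1, seeded 400/well; qHTS titration format.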
TGFb SMAD3 inh: blocks TGF-b signaling. HepG2 CAGA-GFP TGF-b/SMAD3 reporter, GFP fluorescence, 18 h; TGF-beta stimulated, 500 pg/mL final. 410,000 tested, 1.2% active. Potency, µM (top dose mostly 46.1 µM), inactives show at the highest dose activity, negative = inhibition, most hits filed as inhibitors; also: potency is read from the fitted curve at half-maximal effect; % is scaled to controls: 0 for no effect and ±100 for the full control effect; nearly all actives have a fitted effect of over 65% in size
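Cell-based qHTS in HEPG2 carrying a CAGA-GFP Smad reporter; compounds added before 500 pg/mL final TGF-beta, 18 h incubation at 37 degrees C, GFP fluorescence quantified per cell by imaging cytometry.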
TDP1 cell noCPT: qHTS for Inhibitors of human tyrosyl-DNA phosphodiesterase 1 (TDP1): qHTS in cells in absence of CPT | Potency, µM (highest dose often 46.2 µM), without a hit: at the top dose activity change, negative = growth inhibition, usual class: inhibitors | 420,000 tested, 15% active | DT40 Tdp1-/- hTDP1 cells, no CPT, ATP luminescence, 48 h; also: potency is read from the fitted curve at half-maximal effect; % is scaled to controls: 0 for no effect and ±100 for the full control effect; nearly all actives have a fitted effect of over 55% in size
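Compound effects on proliferation are scored in DT40 Tdp1-/-;hTDP1 cells in the absence of CPT. ATP levels (CellTiter-Glo luminescence) are recorded after a ≥48 hr, 37 °C incubation.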
IL1B secr inh: inhibitors of inflammasome signaling (IL-1 beta secretion); THP-1 LPS/ATP IL-1B secretion, AlphaLISA, 16 h; active compounds read low; activity change, % at 57.5 µM; 360,000 tested, 4.7% active; AID 743279; in the data active = activity change below about -50%; inconclusive = mostly about -30% to -49%; also: % is scaled to controls: 0 for no effect and ±100 for the full control effect
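Secreted IL-1B measured by AlphaLISA bead assay after 16 h compound exposure of THP-1 cells; compounds (final up to 57.5 uM) added 1 h before LPS (250 ng/mL) and ATP (1.25 mM) stimulation; lower signal means less secretion.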
TGFb CAGA inh: confirmation of TGF-b signaling inhibitors in HepG2 reporter cells. shares compounds with TGFb SMAD3 inh. HepG2 CAGA-GFP TGF-b reporter, GFP fluorescence, 18 h; cells stimulated with TGF-beta, 500 pg/mL. Potency, µM (top dose mostly 46.1 µM), without a hit: at the top dose activity, negative = inhibition, actives largely listed as inhibitors. 1,600 tested, 63% active. AID 720534; also: potency is read from the fitted curve at half-maximal effect; % is scaled to controls: 0 for no effect and ±100 for the full control effect; nearly all actives have a fitted effect of over 65% in size
HepG2 tox-2: HepG2 cytotoxicity, TGF-b inhibitor counterscreen. shares compounds with TGFb SMAD3 inh. HepG2 CAGA-GFP viability, ATP luminescence, 18 h; cells stimulated with TGF-beta, 500 pg/mL. Potency, µM (titrated, usually from 46.1 µM), for the others: at the top dose activity, negative = cytotoxicity, most hits filed as inhibitors. 1,600 tested, 27% active; also: potency is read from the fitted curve at half-maximal effect; % is scaled to controls: 0 for no effect and ±100 for the full control effect; nearly all actives have a fitted effect of over 70% in size
TGFb CCL64 inh: blocks TGF-b signaling in CCL64 reporter cells. shares compounds with TGFb SMAD3 inh. CCL64 CAGA-GFP reporter, TGF-b stimulated, GFP fluorescence, 18 h. Potency, µM (titrated, usually from 46.1 µM), for inactives: at the highest dose activity, negative = inhibition, hits mostly inhibitors. 1,600 tested, 41% active; also: potency is read from the fitted curve at half-maximal effect; nearly all actives have a fitted effect of over 65% in size
COP TGFb inh: validation of TGF-b inhibitors in HepG2 COP promoter reporter; shares compounds with TGFb SMAD3 inh; HepG2 COP-GFP TGF-b reporter, GFP fluorescence, 18 h; cells stimulated by added recombinant TGF-beta; Potency, µM (doses to about 46.1 µM), inactives show at the top dose activity, negative = inhibition, actives largely listed as inhibitors; 1,600 tested, 3% active; also: potency is read from the fitted curve at half-maximal effect; nearly all actives have a fitted effect of over 70% in size
* = called active by the depositor; u = inconclusive; x = not tested or not shown; ! = a repeat was not active; [ ] = another dose, or the depositor's remark. Unless noted, calls follow the shape of the dose curve; as a rule, active = well fitted curve in the direction sought with a large enough effect; inconclusive = small, poorly fitted or top-dose-only effect, or another doubt; inactive = no such curve, though single readings can be large; an effect the other way counts as inactive or inconclusive.

SMILES | TDP1 block | HepG2 tox-1 | TDP1 cell CPT | TGFb SMAD3 inh | TDP1 cell noCPT | IL1B secr inh | TGFb CAGA inh | HepG2 tox-2 | TGFb CCL64 inh | COP TGFb inh
COc1cc(C(=O)Oc2ccccc2/C=N/NC(=O)c2ccc(C)cc2)cc(OC)c1OC | 1% | -3% | 1µM* | 13µM* | 0.65µM* | 91 | u | u | -28% | -7%
Clc1ccc2nc(-c3cccc(Br)c3)c(Cc3ccsc3)n2c1 | x | -11% | 0% | 10µM* | -9% | 61 | u | u | u | 0%
COc1ccc(C(=O)N2CC(=O)Nc3ccc(C)cc3C2c2ccccc2)c(OC)c1 (centres undefined) | 0% | -67% | u | -4% | u | x | x | x | x | x
COc1ccc(C[C@H](N)C(=O)N[C@H]2[C@@H](O)[C@H](n3cnc4c(N(C)C)ncnc43)O[C@@H]2CO)cc1 | x | -80% | -25% | 3.2µM* | 8.2µM*! | -90* | 5.2µM* | 2.1µM* | 2.9µM* | u
Cc1ccccc1C(=O)c1c[nH]c(C(=O)N2CCN(c3ccccc3F)CC2)c1 | 3% | 15% | 18µM* | u | 15µM* | -66* | 13µM* | -19% | u | 3%
Oc1cccc(NC(=S)N=Nc2c(O)[nH]c3ccc(Br)cc23)c1 | x | -105% | u | u | u | -5 | x | x | x | x
COc1ccc(NC(=O)c2cc(-c3ccccc3F)no2)cc1 | -8% | 2% | -25% | -1% | u | x | x | x | x | x
CC1CCCCN1C(=O)COC(=O)c1cc(Cl)c2c(c1)OCO2 (centres undefined) | -4% | 12% | 10% | -31% | -18% | 11 | x | x | x | x
COc1ccc(Nc2nnc(SCC(=O)NC3CCCC3)s2)cc1 | x | -41% | -21% | -15% | u | 7 | x | x | x | x
Cc1cc(C)c2nc(SCCc3ccccc3)nc(C)c2c1 | -9% | -9% | -15% | 5% | u | -23 | x | x | x | x
COc1cc(/C=N/n2c(SC)nnc(C(C)(C)C)c2=O)ccc1O | 5% | -13% | 5% | 3.2µM* | -3% | 6 | u | 11% | -5% | 2%
CCOc1cccc(NC(=O)C2CC(=O)N(C)C(=Nc3ccc(F)cc3)S2)c1 (centres undefined) | 5% | -28% | u | u | u | x | x | x | x | x
O=C1N[C@@H](Cc2ccccc2)COC(=O)[C@@H](Cc2ccc(F)cc2)CC/C=C/C[C@@H]1CC(=O)N(CCO)Cc1ccccc1 | 0% | 5% | u | 22µM* | u | -24 | 16µM* | -27% | 23µM* | 28%
COc1ccc2[nH]c3c(N4CCc5ccccc5C4)ncnc3c2c1 | 6% | -52% | 1.2µM* | 7.1µM* | 1.3µM* | -97* | u | 23µM* | 18µM* | u
CCN1CCN(Cc2ccc(NC(=O)c3cc(NC(=O)c4cncc(-c5ccc(C#N)cc5)c4)cc(OC)c3)cc2C(F)(F)F)CC1 | 5% | 2µM*! | 2.3µM* | 5.6µM* | 2.6µM* | -59* | u | 16µM* | 26µM* | u
Cc1cc(C)nc(/N=C(/NC(=O)c2ccccc2)Nc2ccccc2)n1 | -1% | -11% | -12% | -1% | -28% | 7 | x | x | x | x
COc1ccc(OCC(=O)Nn2c(-c3ccc(OC)cc3)nc3ccccc3c2=O)cc1 | 8% | -25% | -3% | u | u | 6 | x | x | x | x
O=CNc1cc(-c2ccoc2)cn2c(-c3ccc(F)cc3)cnc12 | x | -12% | 13µM* | 10µM* | 23µM* | 23 | u | -21% | u | 26%
COc1cc(C2c3cc4c(cc3OC(NCc3ccccc3)C2C)OCO4)cc(OC)c1OC (centres undefined) | x | -105% | 1.2µM* | 2.8µM* | 1.5µM* | 15 | 7.3µM* | 0% | u | -16%
O=C(NCc1ccccc1CN1CCCCC1)c1ccccc1N1CCCC1=O | -3%[56.1 µM] | 5% | 5% | 11% | 19% | 6 | x | x | x | x
CCC(C)(C)NC(=O)c1ccc(S(=O)(=O)N(C)c2ccccc2OC)cc1 | 4% | -1% | -20% | -5% | -11% | 3 | x | x | x | x
Cc1ccnc(NC(=S)N2CCN(c3cccc(C(F)(F)F)c3)CC2)c1 | -1% | -23% | u | 13µM* | u | -88* | 7.3µM* | 13µM* | -15% | 30%
O=C(c1ccc(Cn2cnnn2)cc1)N1CCCC(Nc2ccc(F)c(F)c2)C1 (centres undefined) | 3% | 15% | -29% | -9% | -14% | 39 | x | x | x | x
O=C1Cc2c([nH]c3ccc([N+](=O)[O-])cc23)-c2ccccc2N1 | x | 21% | 1.8µM* | 0.5µM* | 1.8µM* | -99* | 0.16µM* | 0.29µM* | 1.3µM* | -11%
CC(C)(C)c1ccc(-c2nc(SCC(=O)Nc3ccc(Cl)cc3)[nH]c(=O)c2C#N)cc1 | x | -103% | -24% | u | -5% | x | x | x | x | x
O=C(NCC1CCC2(CCN(Cc3c[nH]c4ccccc34)CC2)O1)C1CCOCC1 (centres undefined) | x | x | -8%[9.04 µM] | x | -11% | x | x | x | x | x
CCOc1ccc(NCc2nc3ccccc3n2CCOc2ccccc2)cc1 | 11% | -23% | u | 20µM* | u | -96* | 15µM* | -29% | -19% | 13%
